Data reported in publication PMC5540273 (PLoS ONE, 2017).

What follows are molecules tested on MRCKA. Conditions: concentration: 1 μM, replicates: in singlicate; n = 1.
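Note: KINOMEscan kinase panel screen.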

For `N#CC1(c2cccc(C(=O)Nc3cccc(Oc4ccc5nc(NC(=O)C6CC6)sc5n4)c3)c2)CC1`, which “%Inh” value is on record?
The value was 0%.

With `O=C(Nc1n[nH]c2nc(-c3ccccc3)ccc12)C1CC1` [SB-708999] as the molecule, how does the “%Inh” value read?
The value was 8%.

`CC(C)c1nc(-c2cccc(NS(=O)(=O)c3c(F)cccc3F)c2)c(-c2ccnc(Nc3ccc(N4CCOCC4)nc3)n2)s1.Cl` [GSK1723980] was tested. Which “%Inh” value did it give?
The value was 18%.

For `Cl.Cl.NCC(NC(=O)c1cc(-c2cccnc2)c(-c2ccnc3[nH]ccc23)s1)c1ccccc1` (stereo not drawn) [GSK1323434], which “%Inh” value is on record?
Its value is 39%.

For `COC(=O)Nc1nc2cc(Oc3ccc(NC(=O)Nc4cccc(SC)c4)cc3)ccc2[nH]1.Cl` [GW697999], which “%Inh” value is on record?
The value was 14%.

How did the “%Inh” value turn out when `O=C(Nc1n[nH]c2nc(-c3ccccc3O)ccc12)C1CC1` [SB-711880] was run?
The value was 4%.

With `O=C(Nc1n[nH]c2cc(-c3cccs3)ccc12)C1CC1` [SB-731284] as the molecule, how does the “%Inh” value read?
Its value is 0%.

For `O=C(Nc1c(F)cccc1F)c1cc(C(=O)c2ccccc2F)c[nH]1` [GSK1326180], which “%Inh” value is on record?
The value was 0%.

`Cc1ccc(Nc2ccnc(Nc3ccc(C)c(F)c3)n2)cc1O.Cl` [GW582868] was tested. Which “%Inh” value did it give?
The value was 0%.

`COc1cccc(-c2nc(-c3ccccc3)[nH]c2-c2ccncc2)c1` [SB-610250] was tested. Which “%Inh” value did it give?
The value was 41%.

Which “%Inh” value does the source give for `CCn1cnc2c(NCc3ccccc3)ncnc21` [SKF-96418] here?
The value was 0%.

With `Cl.Cl.NC(CNC(=O)c1cc(Br)c(-c2ccnc3[nH]ccc23)s1)c1ccccc1` (stereo not drawn) [GSK1322949] as the molecule, how does the “%Inh” value read?
Its value is 29%.

With `CN(c1ccc(F)c(NC(=O)c2cccc(OC(C)(C)C#N)c2Cl)c1)c1ccc2nc(NC(=O)C3CC3)sc2n1` as the molecule, how does the “%Inh” value read?
The value was 0%.

With `Fc1cc(Cl)ccc1Nc1ccnc2cc(-c3ccc(CN4CCOCC4)o3)ccc12` [GW560109] as the molecule, how does the “%Inh” value read?
Its value is 13%.

With `COc1cc(Nc2ccnc3cc(-c4ccncc4)ccc23)cc(OC)c1OC.Cl` [GW494610] as the molecule, how does the “%Inh” value read?
Its value is 0%.

Which “%Inh” value does the source give for `Cc1ccc(O)cc1Nc1ccnc2cc(-c3ccc(CN4CCCCC4)o3)ccc12` [GW557777] here?
The value was 0%.

`Nc1ncc(-c2ccc3nccc(-c4ccncc4)c3c2)cc1S(=O)(=O)N1CCCCC1` [GSK1693850] was tested. Which “%Inh” value did it give?
Its value is 12%.

`COc1ccc(C)c(Nc2ccnc(Nc3ccc(-c4cnc[nH]4)cc3)n2)c1.Cl` [GW784041] was tested. Which “%Inh” value did it give?
Its value is 20%.

How did the “%Inh” value turn out when `Fc1cc(Cl)ccc1Nc1ccnc2cc(-c3ccc(CN4CCSCC4)o3)ccc12` [GW560106] was run?
Its value is 0%.

How did the “%Inh” value turn out when `Cc1ccc(NC(=O)c2ccnc(N3CCCCC3)c2)cc1-c1ccc(C(=O)NCC2CC2)cc1` [GW775610] was run?
The value was 0%.

Which “%Inh” value does the source give for `CCOc1nccc(-c2c(-c3ccc(F)cc3)ncn2C2CCNCC2)n1` [SB-249175] here?
The value was 0%.

`O=C(O)C(F)(F)F.O=c1[nH]ccc2nc(N[C@@H]3CCNC3)nc(Nc3ccc4c(c3)S(=O)(=O)CC4)c12` [GSK2181306] was tested. Which “%Inh” value did it give?
Its value is 26%.

For `c1ccc(Oc2ccc(Nc3ccnc4cc(-c5ccc(CN6CCCCC6)o5)ccc34)cc2)nc1` [GW567143], which “%Inh” value is on record?
Its value is 13%.

For `Cc1ccc(C)c(NC(=O)Nc2ccc(C)c(-c3ccc(C(=O)Nc4ccncc4)cc3)c2)c1` [GSK1398473], which “%Inh” value is on record?
Its value is 24%.

With `Cn1cc(-c2cnc(N)c3c(-c4ccc5c(c4)CCN5C(=O)Cc4ccccc4)csc23)cn1` [GSK2593074] as the molecule, how does the “%Inh” value read?
The value was 10%.

`O=C(O)C(F)(F)F.O=c1[nH]ccc2nc(N[C@@H]3CCNC3)nc(Nc3cc(Cl)cc(Cl)c3)c12` [GSK2188764] was tested. Which “%Inh” value did it give?
The value was 24%.

Which “%Inh” value does the source give for `Cl.O=C(Nc1ccc(Oc2ccc3[nH]c(NC(=O)c4ccco4)nc3c2)cc1)Nc1cc(C(F)(F)F)ccc1F` [GW683134] here?
The value was 15%.

`Cc1cccc(Nc2nc(NCCN)ncc2C(N)=O)c1` [GSK1292139] was tested. Which “%Inh” value did it give?
Its value is 2%.

Which “%Inh” value does the source give for `CC(C)NCC(Cc1ccccc1)NC(=O)c1cc(Br)c(-c2ccnc3[nH]ccc23)s1.Cl.Cl` (stereo not drawn) [GSK1383281] here?
The value was 25%.

For `Nc1cccc(-c2ccc3c(N)n[nH]c3c2)c1` [GSK2193613], which “%Inh” value is on record?
Its value is 0%.

With `COc1cc(Nc2nccc(N3CCC(NS(=O)(=O)c4ccc(NC(C)=O)cc4)CC3)n2)cc(OC)c1OC` [GSK1379825] as the molecule, how does the “%Inh” value read?
The value was 92.3%.

How did the “%Inh” value turn out when `Cc1nn2c(=O)cc(N3CCO[C@H](C)C3)nc2n1Cc1cccc(Cl)c1Cl` [GSK2373693] was run?
Its value is 0%.

For `CN1CCN(Cc2ccc(NC(=O)Nc3ccc(N(C)c4ccnc(Nc5ccc(CS(C)(=O)=O)cc5)n4)cc3)cc2)CC1.Cl` [GW827654], which “%Inh” value is on record?
Its value is 15%.
